# Pol iota inh – blocks human DNA polymerase iota activity. actives 1% (n = 390,000). Q9UNA4. Pol iota fluorescent replication assay, 10 min. Potency, µM (top dose mostly 115 µM), for the others: top-dose activity, negative = inhibition, most hits filed as inhibitors
#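 Pol iota at 10 nM preincubated 15 min with compounds at room temperature; reaction started with fluorescent substrate, 50 nM final. Fluorescence read kinetically at 0 and 10 min; buffer-only wells as negative control.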
# FEN1 inhibitor – blocks human flap endonuclease 1; P39748; Recombinant FEN1 flap cleavage, fluorescence, 15 min; Potency, µM (highest dose often 114 µM), without a hit: at the highest dose activity change, negative = inhibition, usual class: inhibitors; actives 0.35% (n = 390,000); AID 588795; note: % is set by controls: 0 for no effect and ±100 for the full control effect; nearly all actives have a fitted effect of over 65% in size
#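 Read-out was taken twice, immediately and after 15 min, following addition of 50 nM substrate to 10 nM FEN1 that had sat with test compound for 15 min at room temperature. Curves came from a four-parameter Hill model.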
# POLK inh – blocks human DNA polymerase kappa activity; Potency, µM (series often up to 107 µM), inactives show at the top dose activity, negative = inhibition, usual class: inhibitors; purified Pol kappa, fluorescent DNA synthesis assay, 10 min; AID 588579; Q9UBT6; actives 0.53% (n = 400,000); note: % is set by controls: 0 for no effect and ±100 for the full control effect
#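 Activity was followed as the change in fluorescence between reads at 0 and 10 min after starting the reaction with 50 nM substrate. Beforehand, 10 nM polymerase had been preincubated with compound for 15 min at room temperature.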
# WRN helicase inh-1 – blocks human WRN helicase; Q14191; WRN helicase unwinding, fluorescent forked duplex, kinetic; Potency, µM (top dose mostly 114 µM), for inactives: at the highest dose activity change, negative = inhibition, most hits filed as inhibitors; actives 0.46% (n = 360,000); AID 651768; note: % is set by controls: 0 for no effect and ±100 for the full control effect; nearly all actives have a fitted effect of over 55% in size
#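 Enzyme (20 nM final) and test compound sit together 15 min at room temperature before substrate addition. Substrate is a single-forked duplex oligonucleotide (100 nM) labelled with fluorophore and quencher, with 2 mM ATP; helicase unwinding raises red fluorescence, read kinetically.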
# Pol beta inh – blocks human DNA polymerase beta activity. P06746. Pol beta primer extension/strand displacement, fluorescence kinetic. Potency, µM (series often up to 114 µM), for the others: at the highest dose activity change, negative = inhibition, most hits filed as inhibitors. actives 1.3% (n = 340,000); note: % is set by controls: 0 for no effect and ±100 for the full control effect
#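 Enzyme-only controls used 10 nM Pol beta; buffer lacking enzyme served as negative control. Compound preincubated 15 min, then 50 nM substrate added; 0 and 10 min reads at room temperature.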
# Pol eta inh – inhibitors of human DNA polymerase eta | Q9Y253 | recombinant Pol eta, fluorescent DNA replication assay | Potency, µM (series often up to 114 µM), inactives show at the highest dose activity change, negative = inhibition, most hits filed as inhibitors | actives 1.2% (n = 390,000) | AID 588591; note: % is set by controls: 0 for no effect and ±100 for the full control effect
#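 Pol eta at 10 nM preincubated with compounds 15 min at room temperature; reaction started with fluorescent substrate (50 nM final) and read kinetically at 0 and 10 min.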
# WRN helicase inh-2 – WRN helicase inhibition, cherry-pick retest; actives 63% (n = 610); shares compounds with WRN helicase inh-1; WRN helicase DNA unwinding, fluorescence kinetic; Potency, µM (doses to about 57.1 µM), without a hit: at the top dose activity, negative = inhibition, most hits filed as inhibitors; note: nearly all actives have a fitted effect of over 65% in size
# TO DNA binding – binds DNA, flagged in WRN inhibitor counterscreen; shares compounds with WRN helicase inh-1; thiazole orange DNA binding displacement, fluorescence; Potency, µM (doses to about 57.1 µM), for inactives: at the top dose activity change, negative = inhibition, hits mostly inhibitors; actives 10% (n = 610);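 note: drop in dye fluorescence marks compound binding to DNA; % is set by controls: 0 for no effect and ±100 for the full control effect; nearly all actives have a fitted effect of over 60% in size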
# BLM counter – BLM helicase inhibition, WRN selectivity check; Recombinant BLM helicase DNA unwinding, red fluorescence; shares compounds with WRN helicase inh-1; Potency, µM (doses to about 57.1 µM), inactives show at the highest dose activity change, negative = inhibition, actives largely listed as inhibitors; actives 60% (n = 610); note: nearly all actives have a fitted effect of over 60% in size
# An asterisk follows results filed as active; i = inactive; ? = inconclusive; . = not tested or not shown; [ ] = dose if it differs, or a comment. The list is not random: actives were taken first. Their share in the collection is about 2.4%. Calls come from the whole dose curve; as a rule, active = well fitted curve in the direction sought with a large enough effect; inconclusive = small, poorly fitted or top-dose-only effect, or another doubt; inactive = no such curve, though single readings can be large; an effect the other way counts as inactive or inconclusive. Potency is the fitted concentration of half-maximal effect.
SMILES,Pol iota inh,FEN1 inhibitor,POLK inh,WRN helicase inh-1,Pol beta inh,Pol eta inh,WRN helicase inh-2,TO DNA binding,BLM counter
CCOC(=O)c1noc2nc(C)n(CC(=O)Nc3cccc(OC)c3)c(=O)c12,-6.1%,-3.1%,-2.2%[60.1 µM],.,0.4%,-9.6%,.,.,.
CCCCNC(C(=O)Nc1ccc([N+](=O)[O-])cc1Br)c1ccccc1 (stereo unspecified),?,3.3%,-6.9%,?,4.5%,-20.6%,0.5%,-8.2%,-10.8%
COC(=O)c1sc(NC(=O)c2ccc(Cn3cc(Cl)cn3)o2)c(C#N)c1C,?,-12.1%,?,?,?,?,-18.8%,-25.4%,?
COc1ccc(/C=N/N2C(C)CCCC2C)cc1O (stereo unspecified),139.6%,4.8%,-7.3%,1.8%,40.7%,-3.0%,.,.,.
CCOC(=O)N(C(=O)c1ccccc1)c1ccccc1,16.1%,-5.1%,9.4%,.,.,.,.,.,.
COc1ccc(Cl)cc1NC(=O)c1c(NCc2sccc2C)sc2c1CCCC2,?,79.4µM*,-9.5%[60.1 µM],.,3.1%,-7.3%,-19.5%,?,?
COC(=O)CCC(=O)OC1(C)C(=O)C2=CN(Cc3ccc(OC)cc3)C(c3ccc(OC)cc3)=CC2=C(Br)C1=O (stereo unspecified),81.3%,-21.2%,-12.4%,1.9%,.,-6.0%,.,.,.
COc1ccc(OC)c(-n2c(=O)c3ccccc3c3ccccc3c2=O)c1,-1.6%,2.6%,-7.8%,?,-3.9%,-22.9%,-14.6%,-9.7%,?
Nc1[nH]c(=S)[nH]c(=O)c1N=O,4.1%,-3.3%,9.2%,.,.,.,.,.,.
O=C1NC(=Nc2ccc(O)cc2)S/C1=C\C=C\c1ccco1,?,-15.5%,-44.2%,?,20µM*,31.6µM*,19.2µM*,?,21.5µM*
O=C(N/N=C/c1c(O)ccc2ccccc12)c1cccnc1,8.4%,11.2%,-8.9%,-0.2%,-5.0%,-16.8%,.,.,.
COCCNC(=S)Nc1ccc(Cl)c(Cl)c1,13.3%,-2.7%,-10.5%,-14.6%,-1.9%,-20.1%,.,.,.
COc1cc(-c2cnc3c(NC=O)cc(-c4cccc(NC(C)=O)c4)cn23)cc(OC)c1OC,.,.,.,25.1µM*,.,.,9.61µM*,7.9%,15.2µM*
CCOC(=O)c1sc(NC(=O)c2c(-c3ccccc3)c(-c3ccccc3)nn(C)c2=O)nc1C,21.5%,-14.4%,-1.9%,.,1.7%,-21.5%,.,.,.
COc1cc(/C=C2/SC(=S)N(Cc3ccccc3)C2=O)cc(Cl)c1O,-19.4%,?,-16.6%,-128.1%,39.8µM*,?,1.52µM*,?,2.71µM*
CC1=C([N+](=O)[O-])C(c2ccc3c(c2)OCO3)N(C)C(=O)N1C (stereo unspecified),28.0%,-8.0%,-14.4%,?,-1.2%,-14.9%,-6.4%,-1.3%,-13.5%
CC1=C(SCc2ccccc2)C(=O)c2ccccc2C1=O,3.16µM*,?,-10.9%,?,.,31.6µM*,?,?,24.1µM*
COc1ccc(C(=O)NCC(c2ccc(N(C)C)cc2)N2CCc3ccccc32)cc1 (stereo unspecified),21.0%,-7.0%,-8.9%[60.1 µM],.,5.5%,-20.0%,.,.,.
COc1ccc(Br)cc1C1NC(c2ccc3c(c2)OCO3)=CC(c2ccccc2O)N1 (stereo unspecified),-22.7%,-12.6%,-8.6%,.,.,.,.,.,.
Cn1cnc([N+](=O)[O-])c1S(=O)(=O)Oc1cccc2ccccc12,?,4.0%,-15.3%,-87.8%,.,-5.0%,?,-7.2%,?
O=C(O)c1ccc(NC(=O)C2CC=CCC2C(=O)O)cc1 (stereo unspecified),8.2%,-1.3%,-5.5%,-29.6%[57.1 µM],-14.6%,-7.1%,.,.,.
COc1ccc(C(=O)Nc2nc3ccccc3[nH]2)cc1OC,35.4%,0.8%,-11.8%,10.5%,24.9%,-10.5%,.,.,.
CC(C)c1cccc(NC(=O)COC(=O)c2ccccc2OCc2cccc(Br)c2)c1,-5.0%,-21.3%,-9.7%,.,.,.,.,.,.
N#C/C(=C/c1ccc(N2CCCCC2)o1)C(=O)Nc1ccc2ccccc2c1,?,-9.8%,-13.7%,?,?,?,?,i,21.5µM*
N#CC1C(=O)c2ccccc2C1c1ccccc1 (stereo unspecified),?,0.9%,-8.3%,12.6µM*,.,12.1%,-13.7%,2.4%,-14.7%
SMILES,Pol iota inh,FEN1 inhibitor,POLK inh,WRN helicase inh-1,Pol beta inh,Pol eta inh,WRN helicase inh-2,TO DNA binding,BLM counter
Cc1nn(CCc2nc(-c3ccco3)cs2)c2[nH]c(=O)cc(C(F)(F)F)c12,12.6µM*,?,35.5µM*,35.5µM*,22.4µM*,31.6µM*,?,-13.6%,21.5µM*
O=C(c1ccccc1)c1ccc2nc(N3CCN(c4ccccc4)CC3)c3nncn3c2c1,21.2%,-2.8%,0.0%,.,-9.7%,-16.0%,.,.,.
C=CCc1cccc2cc(-c3nc4ccc(C)cc4[nH]3)c(=O)oc12,?,?,-6.8%[60.1 µM],.,6.6%,.,.,.,.
CC(=O)[C@@]1(O)Cc2c(O)c3c(c(O)c2[C@H](O[C@H]2C[C@H](N)[C@H](O)[C@H](C)O2)C1)C(=O)c1ccccc1C3=O,.,.,.,.,.,.,24.1µM*,i,24.1µM*
COc1ccc(OC)c2nc3c(C(=O)NCCN(C)C)cccc3nc12,?,14.1µM*,?,12.6µM*,.,?,13.6µM*,10.8µM*,21.5µM*
Cc1c(O)ccc(/C=N/Nc2nc(-c3cccnc3)nc3ccccc23)c1O,-16.6%,?,?,?,3.4%,?,?,27.1µM*,?
COC1=C(OC)C(=O)C(Sc2ccc3ccccc3c2)=CC1=O,?,5.3%,-8.0%,20µM*,.,-19.8%,8.6%,-8.1%,-6.4%
CC1=C(C)CS(=O)N(S(=O)(=O)c2ccc(Cl)cc2)C1 (stereo unspecified),?,-27.9%,-2.3%,12.6µM*,-2.0%,-2.8%,-29.7%,2.5%,?
CN(C)CCNC(=O)c1cccc2ccc(-c3ccc(-c4ccccc4)cc3)nc12,-29.0%,?,-16.1%,44.7%,.,-10.9%,.,.,.
COc1ccc(/C=C2/SC(=S)N(CCC(=O)O)C2=O)cc1,-5.4%[58.9 µM],-11.8%,-12.7%,-17.5%,21.9%,-9.1%,.,.,.

# Screens as filed in PubChem BioAssay.
